The list is not random: actives were taken first. Their share in the collection is about 1.2%.
RGS4-Gao reg: modulates binding of RGS4 to human Galphao; P09471; Multiplexed bead flow cytometry; actives lie on both sides; binding response (% of control), % at 10 µM; 0.33% of 220,000 active; in the data active means binding response below about 49% or above about 150%; inactive means in between;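 further: fluorescent Galphao activated with aluminum fluoride binding bead-coupled RGS4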
Target sequence (P09471 whole entry, looked up): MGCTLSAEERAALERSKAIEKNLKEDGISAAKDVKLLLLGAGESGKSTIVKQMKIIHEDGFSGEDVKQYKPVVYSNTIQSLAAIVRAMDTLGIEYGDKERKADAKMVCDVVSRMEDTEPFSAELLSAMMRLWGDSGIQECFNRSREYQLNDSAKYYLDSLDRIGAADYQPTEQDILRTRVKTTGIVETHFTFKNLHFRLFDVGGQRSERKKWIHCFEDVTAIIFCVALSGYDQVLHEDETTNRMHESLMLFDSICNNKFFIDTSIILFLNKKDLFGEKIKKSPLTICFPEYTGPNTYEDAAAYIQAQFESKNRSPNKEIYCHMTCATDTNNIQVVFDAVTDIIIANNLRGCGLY
GSH fluor: GSH bead compound fluorescence profile | 0.25% of 190,000 active | fluorescence (KMESF) at 10 µM | GSH beads flow cytometry, compound fluorescence 488/530 nm; active compounds read high; in the data active means fluorescence above about 89;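 further: glutathione beads carrying GST-tagged Bcl family fusion proteins plus one bare bead set; values are compound well signal with DMSO vehicle wells as background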
RGS7-Gao reg: regulators of human RGS7-Galphao interaction | binding response (% of control), % at 10 µM | Multiplexed bead flow cytometry, RGS7-Galphao binding; actives lie on both sides | P09471 | 0.35% of 220,000 active | AID 1439; in the data active means binding response below about 49% or above about 150%; inconclusive means no clear call, values can overlap the other calls; inactive means in between;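 further: fluorescent Galphao held in activated GDP-AlF4 state binding bead-coupled RGS7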
RGS8-Gao reg: regulators of human RGS8-Galphao interaction; multiplexed bead flow cytometry, RGS8-Galphao binding; actives lie on both sides; 0.34% of 220,000 active; response (percent of control binding), % at 10 µM; P09471; in the data active means response below about 60% or above about 140%; inactive means in between;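 further: Galphao activated as the GDP aluminium fluoride complex binding bead-coupled RGS8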
Avidin bead fluor: avidin bead compound fluorescence profile. Avidin beads, compound fluorescence 488/530 nm, flow cytometry; active compounds read high. fluorescence (KMESF) at 10 µM. 0.38% of 220,000 active. AID 1775; in the data active means fluorescence above about 47
RGS16-Gao: modulates binding between human RGS16 and Galphao; O15492+P09471; bead-based flow cytometry RGS16-Galphao binding, fluorescence; actives lie on both sides; binding response (% of control), % at 10 µM; 0.38% of 220,000 active; call rule not given here;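 further: Galphao activated by GDP with aluminum fluoride before binding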
Target sequence (O15492 whole entry, looked up): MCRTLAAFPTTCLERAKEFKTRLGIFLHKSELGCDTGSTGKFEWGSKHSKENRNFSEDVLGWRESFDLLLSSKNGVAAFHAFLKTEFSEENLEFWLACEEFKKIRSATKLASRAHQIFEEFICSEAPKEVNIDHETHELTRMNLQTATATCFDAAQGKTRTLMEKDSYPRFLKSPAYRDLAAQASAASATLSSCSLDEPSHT
Target sequence (P09471 whole entry, looked up): as the sequence (P09471 whole entry, looked up) above
* marks the source's active call; other numbers are inactive results; u = inconclusive; x = not tested or not shown; + = active, no number; ! = not confirmed by another sample; [ ] = another dose, or the depositor's remark.

SMILES	RGS4-Gao reg	GSH fluor	RGS7-Gao reg	RGS8-Gao reg	Avidin bead fluor	RGS16-Gao
COc1cc(N2CN=c3s/c(=C\c4ccccn4)c(=O)n3C2)cc(OC)c1OC	109.9	265*	106.4	102.3	9	107.4
CCOC(=O)c1[nH]c(C)c(C(=O)Nc2ccc(C)c(Cl)c2)c1C	100.2	25	109.7	102.0	62*	100.6
COc1ccc2[nH]c(=O)c(CN(Cc3nnnn3Cc3ccc(F)cc3)CC3CCCO3)cc2c1 (stereo unspecified)	107.9	12	144.4	99.8	105*	104.4
COc1ccc2occ(C(=O)c3ccccc3)c2c1	100.1	13	u	98.7	11	97.9
CCOC(=S)N/C(=N\S(=O)(=O)c1ccc(C)cc1)c1ccccc1	95.7	33	98.3	95.2	15	93.9
Cc1c(Cc2ccc3c(c2)OCO3)sc(NC(=O)c2ccc3ccccc3c2)c1C(N)=O	20.3*	13	34.8*	28.8*	1	11.3*
O=C(CCC(=O)Nc1ccc(Cl)cc1Cl)NNC(=O)Nc1ccccc1	101.3	19	u	99.4	9	99.0
c1ccc(Cn2c(CSc3nnnn3-c3ccccc3)nc3ccccc32)cc1	84.5	237*	97.1	97.2	3	25.7
OC1CCCN(Cc2ccc3ccc4cccc5ccc2c3c45)C1 (stereo unspecified)	110.8	24	134.7	100.2	142*	103.9
COc1ccc(C2NC(=O)C(C)S2)cc1 (stereo unspecified)	96.0	10	135.7	95.8	51*	99.3
CC(C)(C)NC(=O)NC(=O)COC(=O)c1ccco1	101.7	261*	105.8	103.0	8	102.0
Nc1ccc(Cc2ccc(N)c(O)c2)cc1O	83.7	9	87.5	92.0	18	81.8
Cc1nnc(SCC(=O)NCC2CCCO2)n1-c1ccccc1 (stereo unspecified)	96.7	273*	94.8	98.6	9	100.1
CC(=O)NN1C(=O)c2ccc(Oc3cccc([N+](=O)[O-])c3)cc2C1=O	99.3	22	100.5	93.6	19	103.0
Cn1cnc2c(=O)[nH]cc([N+](=O)[O-])c21	111.8	8	118.1	106.2	62*	115.4
COc1ccc(CNC(=O)CN(Cc2ccccc2)C(=O)c2csnn2)cc1	96.2	37	94.3	97.8	14	99.1
CN1CCN(C(=O)C(C(=O)c2ccc(F)cc2)n2ccccc2=O)CC1 (stereo unspecified)	108.0	35	116.1	106.9	59*	113.3
C=CCc1ccccc1OCC(O)CNC(=O)c1ccccc1C(=O)O (stereo unspecified)	97.7	x	u	100.2	8	100.1
C(=N\Nc1ccccc1)/c1nc2ccccc2s1	103.2	x	u	103.2	6	105.6
COc1ccc(OC)c(C(=O)CSc2nnc(Cc3cccs3)n2CCc2ccccc2)c1	98.2	12	100.5	100.8	37	98.0
CCCN(C(=S)Nc1ccccc1)C1CCS(=O)(=O)C1 (stereo unspecified)	103.4	24	103.0	102.8	11	113.1
O=C(Nc1ccc(S(=O)(=O)N2CCCC2)cc1)N1c2ccccc2Sc2ccccc21	99.5	24	127.0	98.3	77*	103.0
CN(c1ccc(OCC(=O)N2CCOCC2)cc1)S(=O)(=O)c1ccc(Cl)cc1	102.4	71	101.4	102.3	8	100.2
CC(=O)/C=C(\C)N=Nc1c(O)[nH]c2ccccc12	106.0	x	u	100.2	11	101.8
CS(=O)(=O)c1ccc2nc(NC(=O)c3cccs3)sc2c1	105.2	16	117.3	103.5	56*	104.5
SMILES	RGS4-Gao reg	GSH fluor	RGS7-Gao reg	RGS8-Gao reg	Avidin bead fluor	RGS16-Gao
CCOC(=O)c1sc(NC(=S)NC(=O)C2CCCC2)cc1C	105.6	12	139.1	103.0	49*	103.6
O=C1NC(NS(=O)(=O)c2ccc(Cl)cc2)(C(F)(F)F)C(=O)N1Cc1cccnc1 (stereo unspecified)	89.4	24	92.8	73.8	6	27.5
CCOC(=O)c1c(-c2ccccc2)oc2ccc(O)c(CN(C)C)c12	95.8	25	98.2	100.0	11	100.1
CSc1cccc(NC(=O)CSc2nnc(C)s2)c1	98.2	109*	101.0	98.1	6	93.2
Cc1cc(SCc2cc(=O)[nH]c3ccccc23)nc2ccccc12	103.2	64	101.4	105.8	6	108.3
O=C1/C(=C/C=C/c2ccccc2)Oc2c1ccc(O)c2CN1CCN(CCO)CC1	85.4	x	u	97.0	7	84.7
CCOC(=O)/C=C1\SCC(=O)N1Cc1nnc(-c2ccccc2Br)o1	97.9	22	101.2	97.9	50*	97.6
COc1ccccc1NC(=O)N1CCCC1C(=O)NC12CC3CC(CC(C3)C1)C2 (stereo unspecified)	100.8	280*	105.2	101.2	8	104.2
CCc1ccc(NC(=O)CN2CCc3ccccc3C2)cc1	100.8	14	101.5	101.6	33	99.5
Cc1ccc(C2NCCS2)cc1 (stereo unspecified)	104.4	9	105.3	74.3	4	98.0
Cc1cccn2c(CNCC3(c4ccccc4)CCCC3)c(C(=O)N3CCOCC3)nc12	103.3	11	111.4	100.7	15	104.8
CCCCc1cc(=O)oc2cc(O)ccc12	98.2	26	97.1	100.1	9	98.4
COC(=O)c1ccc(/C=N/OCC(=O)NCc2ccc(F)cc2)cc1	111.9	16	u	100.4	54*	109.9
CCn1c(SCC(=O)Nc2cc(S(=O)(=O)N3CCOCC3)ccc2OC)nnc1-c1ccncc1	98.6	14	u	98.7	9	98.1
Cc1cccc2nc(-c3ccccc3)nc(N[C@@H](CO)c3ccccc3)c12	98.0	9	96.9	90.8	2	87.9
CC(=O)Nc1ccc(N2CCN(C(=O)c3cccs3)CC2)cc1	104.0	22	132.4	95.2	99*	78.3
CN(C)c1nc(SCC#N)nc(N(C)C)n1	105.5	26	115.3	100.6	59*	106.0
CC(C)CC(NC(=O)c1ccccc1NC(=O)c1ccccc1)C(=O)O (stereo unspecified)	98.0	11	95.0	97.9	9	97.0
CCCn1nc2cc(C(=O)NCCCCc3ccccc3)ccc2c1OCC	104.9	13	106.0	101.0	52*	107.9
O=C(CCCn1c(=O)c2ccccc2n(Cc2ccccc2)c1=O)NCc1ccco1	127.4	10	122.0	109.5	60*	136.4

Screens from PubChem BioAssay.
